Assay results: PubChem BioAssay AID1159580 (chemical genetic matrix, 2015)
Among all 5,500 compounds or so, about 2,000 (36%) were called active. Another 18% or so got no clear call; they are omitted. No stated cut-off is given here; in the data, active means normalized growth mostly below about 0.91 (no sharp cut-off); inconclusive means no clear call, values can overlap the other calls; inactive means mostly above about 0.92. Some of the results follow.

Assay: chemical genetic growth profiling, strain panel (AID 1159580);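 further: tested at 20 µM; growth read once vehicle control cultures reached saturation at 30 °C; 1 = growth at the plate median or of vehicle wells; lower values mean less growth of the strain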
Conditions: growth OD
[1] = S. cerevisiae deletion strains, locus YHR030C, strain SLT2, active compounds read low

Measured: normalized growth

CC(Oc1ccc(Cl)cc1Cl)C(=O)O (stereo not given)
inactive: [1] 0.968 | S. cerevisiae deletion strains, locus YHR079C, strain IRE1, active compounds read low 0.964 | S. cerevisiae deletion strains, locus YJL095W, strain BCK1, active compounds read low 0.961 | S. cerevisiae deletion strains, locus YJR066W, strain TOR1, active compounds read low 0.898 | S. cerevisiae deletion strains, locus YLR113W, strain HOG1, active compounds read low 0.968 | S. cerevisiae deletion strains, locus YNL183C, strain NPR1, active compounds read low 0.896 | S. cerevisiae deletion strains, locus YOR231W, strain MKK1, active compounds read low 0.965 | S. cerevisiae deletion strains, locus YPL256C, strain CLN2, active compounds read low 0.955

O=C(Oc1ccc(Cl)cc1Cl)c1c(Cl)cccc1Cl
active: [1] 0.681 | S. cerevisiae deletion strains, locus YLR262C, strain YPT6, active compounds read low 1.2 [resistant]
inactive: S. cerevisiae deletion strains, locus YAL013W, strain DEP1, active compounds read low 0.946 | S. cerevisiae deletion strains, locus YBR229C, strain ROT2, active compounds read low 0.981 | S. cerevisiae deletion strains, locus YDL101C, strain DUN1, active compounds read low 0.979 | S. cerevisiae deletion strains, locus YDR150W, strain NUM1, active compounds read low 0.882 | S. cerevisiae deletion strains, locus YEL061C, strain CIN8, active compounds read low 0.997 | S. cerevisiae deletion strains, locus YGR078C, strain PAC10, active compounds read low 0.965 | S. cerevisiae deletion strains, locus YHR087W, strain rtc3, active compounds read low 0.982 | S. cerevisiae deletion strains, locus YJL187C, strain SWE1, active compounds read low 0.967 | S. cerevisiae deletion strains, locus YJR043C, strain POL32, active compounds read low 0.955 | S. cerevisiae deletion strains, locus YJR075W, strain HOC1, active compounds read low 0.945 | S. cerevisiae deletion strains, locus YKL190W, strain CNB1, active compounds read low 0.969 | S. cerevisiae deletion strains, locus YLR039C, strain RIC1, active compounds read low 1.2 | S. cerevisiae deletion strains, locus YLR058C, strain SHM2 (second series), active compounds read low 0.989 | S. cerevisiae deletion strains, locus YLR085C, strain ARP6, active compounds read low 0.812 | S. cerevisiae deletion strains, locus YML094W, strain GIM5, active compounds read low 0.968 | S. cerevisiae deletion strains, locus YMR219W, strain ESC1, active compounds read low 0.985 | S. cerevisiae deletion strains, locus YMR263W, strain SAP30, active compounds read low 0.961 | S. cerevisiae deletion strains, locus YNL153C, strain GIM3, active compounds read low 0.985 | S. cerevisiae deletion strains, locus YNL298W, strain CLA4 (second series), active compounds read low 0.957 | S. cerevisiae deletion strains, locus YNL322C, strain KRE1, active compounds read low 0.986 | S. cerevisiae deletion strains, locus YNR030W, strain Alg12, active compounds read low 0.939 | S. cerevisiae deletion strains, locus YPL055C, strain LGE1, active compounds read low 0.876 | S. cerevisiae deletion strains, locus YPL241C, strain CIN2, active compounds read low 0.954 | S. cerevisiae deletion strains, locus YPR135W, strain CTF4, active compounds read low 0.907 | S. cerevisiae strains, strain wild type, active compounds read low 0.984
